# Bioassay records (PubChem)
# Hits are enriched below; roughly 6.2% of the tested compounds scored in any of these assays.
# HCMV inh: qHTS Assay for inhibitors of the human cytomegalovirus (HCMV); activity change, negative = inhibition, % at 57.5 µM; 4.5% of 410,000 active; HFF cells, HCMV-luciferase reporter, 72 h; stronger effect = lower value; in the data active means activity change below about -60%; inconclusive means no clear call, values can overlap the other calls; inactive means above about -39%
#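 Luciferase read-out from HCMV-luciferase-infected HFFs (MOI 1 PFU/cell) 72 h post infection at 37C; compounds added after 16 h cell attachment; activity normalized between buffer-only basal and Salinomycin (10uM) inhibitor controls.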
# Marburg entry inh: qHTS for inhibitors of binding or entry into cells for Marburg Virus | AID 540276, 2011 | 1.8% of 300,000 active | Potency, µM (top dose mostly 37.8 µM), most hits filed as inhibitors | Marburg virus pseudotyped entry inhibition, cell reporter; calls by dose curve; tested in HEK293 cells
# LASV entry inh: qHTS for Inhibitors of binding or entry into cells for Lassa Virus | Lassa virus pseudotype entry inhibition, cell reporter | Potency, µM (titrated, usually from 37.9 µM), actives largely listed as inhibitors | 1.2% of 300,000 active; calls by dose curve; tested in HEK293 cells; further: nearly all actives have a fitted effect of over 50% in size
# FMDV inh: High Throughput Screening for Foot and Mouth Disease Virus Antivirals; 1.2% of 410,000 active; AID 1159524, 2015; FMDV antiviral cell-based qHTS; Potency, µM (doses to about 57.9 µM), actives largely listed as inhibitors; calls by dose curve; tested in HEK293T cells; further: read-out not given here; nearly all actives have a fitted effect of over 45% in size
# A number is an active result; – = inactive; ? = inconclusive; · = no result given; + = active, no number.
SMILES,HCMV inh,Marburg entry inh,LASV entry inh,FMDV inh
Cc1ccccc1-n1c(=O)n(Cc2ccccc2)c(=O)c2[nH]cnc21,–,?,13µM,–
COc1ccc(-n2cnc(N)c2C(=O)c2cccc([N+](=O)[O-])c2)cc1,-67.1,?,–,–
Cc1nc2cccnc2n1-c1cccc(C(=O)NCc2cccc(Cl)c2)c1,+,·,–,?
Cc1ccc(C(=O)NCCN2CCN(C(=O)c3ccc(C)c(C)c3)CC2)cc1C,–,–,–,–
Cc1nc(Sc2ccc(Br)cc2)c(C#N)c(C)c1[N+](=O)[O-],-77,?,?,20µM
O=C(/C=C/Nc1ccc(F)c(F)c1)c1cccs1,–,?,?,–
CCn1c(C)cs/c1=N\S(=O)(=O)c1ccccc1,–,·,·,–
CC(=O)N1CCN(c2ccc(NC(=O)c3ccc(N4CCCC4)c([N+](=O)[O-])c3)cc2Cl)CC1,-70.9,?,?,·
CNC(=S)N/N=C(\C)c1ccccc1,-97,–,?,–
C/C(=N\NC(=S)NC1CCCCC1)c1c(F)cccc1F,-79.5,?,?,–
COc1cc(=O)n2c(c1C(=O)N(C)Cc1nonc1C)CCN(Cc1cc(F)ccc1F)CC2,·,·,·,–
Cc1ccc(-c2nc(CSCC(=O)N3CCCC3)c(C)o2)cc1,?,–,–,–
COC1=C[C@@H](C(=O)N[C@H]2CCCC[C@H]2NC(C)=O)[C@@H](C)[C@H](c2ccccc2)CC1=O,·,?,–,·
Cc1cc(C)c(C)c(S(=O)(=O)Nc2ccc3cn[nH]c3c2)c1C,-84.3,·,·,–
O=C(O)CN(c1ccc2c(c1)OCCO2)S(=O)(=O)c1ccccc1,-69.0,–,–,–
Oc1ccc2ccccc2c1C=NNc1ccccn1,-97.7,5.62µM,?,–
CC(c1ccccc1)N1C(=O)C2C3CCC(C3)C2C1=O (stereo unspecified),–,?,–,–
C/C1=C\CCCCc2cc(O)ccc2OC(=O)CC1,–,·,·,·
C=CCNC(=S)Nc1ccc(C)c(S(=O)(=O)N2CCCCC2)c1,–,–,–,–
O=C(NC1CCCC1)c1nc2ccccc2nc1-c1ccc(F)c(F)c1,–,·,·,·
CC1(C)CC2CC(C)(CN2S(=O)(=O)c2ccc(C(=O)Nc3ccc(Cl)c(S(=O)(=O)N4CCOCC4)c3)cc2)C1 (stereo unspecified),-98,3.5µM,?,?
C/C(CC(=O)N1CCN(C=O)CC1)=N\NC(=O)c1ccc([N+](=O)[O-])cc1,–,·,·,–
O=C(Nc1ccc(F)cc1)c1oc2ccccc2c1NC(=O)C1CCCCC1,–,?,–,–
S=C(NCc1cccnc1)Nc1ccc(Oc2ccccc2)cc1,-71,·,·,–
COc1cccc(C(C)(O)c2nc(-c3ccc(OC)nc3)cs2)c1 (stereo unspecified),-62,·,·,?
SMILES,HCMV inh,Marburg entry inh,LASV entry inh,FMDV inh
CN(CC(=O)Nc1ccccc1Br)C(=O)CNC(=O)c1ccc(Oc2ccccc2)cc1,-63.0,·,·,–
C[C@H](O)CON1C(=O)c2ccccc2C1=O,·,–,·,·
Cc1ccc(C(=O)COC(=O)c2cc(-c3cccs3)nc3ccccc23)cc1,–,–,–,–
Cc1nc(SCc2nc3ccccc3[nH]2)c2oc3ccc(Br)cc3c2n1,–,·,·,35µM
O=C1c2cccc(NCCCNCCO)c2C(=O)c2cccc(NCCCNCCO)c21,-97.9,?,–,–
CNC(=O)COC(=O)/C=C/c1cccs1,–,?,–,–
O=C1c2ccccc2C(=O)c2c1ccc1c(=O)n(-c3ccccc3)[nH]c21,-65,–,–,–
COc1ccc(CNC(=O)c2nc(S(=O)(=O)Cc3ccccc3)ncc2Cl)cc1,-95,–,?,22µM
CCCCCOc1ccc(NC(=O)c2cc(SC)ccc2Cl)cc1,-60.2,–,–,–
C=CCOC(=O)[C@H](C#N)c1nc2ccccc2nc1N1CCC(C(=O)OCC)CC1,·,–,·,·
O=C(O)c1ccc(Nc2nc3ccccc3n3cnnc23)cc1,–,?,·,–
c1ccc2c(c1)ncn2-c1cncnc1,–,·,·,–
CC(C)NC(=O)c1cn(C2CCC(NC(=O)C(C)(C)C)CC2)nn1 (stereo unspecified),·,·,·,–
CN1C(=O)c2ccc(C(=O)Nc3cccnc3)cc2C1=O,–,–,?,–
Cc1cccn2c(=O)c(C=NCCO)c(NCc3ccco3)nc12,–,–,–,–
O=C(COc1ccc(Cl)cc1Cl)NC(=S)Nc1ccc(CN2CCOCC2)cc1,–,–,–,28µM
Cc1cc(C2=CC(=O)C[C@H](c3ccc(F)cc3)C2)ccc1F,-61.8,·,·,–
Cc1ccc(C(=O)N2CCC(C(=O)c3ccc(F)cc3)CC2)cc1,–,·,·,–
COc1ccc(-n2c(O)c(/C=C3\C=Nc4ccc(Br)cc43)c(=O)[nH]c2=O)c(OC)c1,–,?,?,25µM
CCCC(c1nnnn1Cc1ccc(F)cc1)N1CCN(C2CCCCC2)CC1 (stereo unspecified),–,8.91µM,–,–
CCOc1ccc(Br)cc1C1C(C(=O)OC)=C(C)NC2=C1C(=O)c1ccccc12 (stereo unspecified),–,–,–,?
Cc1nnc(-c2ccc(C)c(-c3ccc(C(=O)NCc4ccc(Cl)cc4)cc3)c2)o1,·,·,0.628µM,·
CN(C)S(=O)(=O)c1cccc(NC(=O)c2ccc(N3CCOCC3)c([N+](=O)[O-])c2)c1,-70.9,?,?,?
Clc1ccc(/C=C/c2nc3ccccc3[nH]2)c(Cl)c1,–,?,10.3µM,–
Cc1[nH]c2ccccc2c1C(=O)c1c(N)[nH]c(C(=O)c2ccccc2)c1-c1ccc(Cl)cc1,–,·,·,·
SMILES,HCMV inh,Marburg entry inh,LASV entry inh,FMDV inh
CCOC(=O)N1CCN(c2ccccc2O)CC1,–,–,–,–
CC(C)CCNC(=O)c1cc(C(=O)c2cc(F)ccc2O)cn(CCC(C)C)c1=O,–,–,–,–
Cc1nc2c(-c3ccccc3)c(C)[nH]n2c(=O)c1Cc1ccc(C(C)C)cc1,–,?,?,?
CC(C)C[C@H](NC(=O)[C@H](Cc1ccccc1)NC(=O)c1cnccn1)B(O)O,-98.7,·,·,·
c1ccc(-c2cc3ccccc3nc2N2CCCC2)cc1,-61.4,–,–,–
COc1cc(OC)c(NC(=O)C2CCN(S(=O)(=O)c3c(C)noc3/C=C/c3c(C)cc(C)cc3C)CC2)cc1Cl,–,·,–,–
COCCNC(=S)N1CCN(c2nc(-c3ccc(F)cc3)cs2)CC1,–,·,·,–
